Experimental data reported in PubChem BioAssay AID2546 (National Center for Advancing Translational Sciences (NCATS), 2010).
About 11,000 (3.5%) of roughly 310,000 compounds were called active. Entries that show only a call come without a potency. Inconclusive results (about 8%) are left out. For the sample, actives were picked, then their nearest neighbours and some compounds at random. A number with no mark means an inactive call. The call rests on the fitted dose curve; in most records, active means well fitted inhibition curve with a large enough effect; inconclusive means small, poorly fitted or top-dose-only effect, or effect the other way; inactive means flat fitted curve, though single readings scatter.

Assay: VP16 counterscreen qHTS for inhibitors of ROR gamma transcriptional activity;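 further: Gal4-VP16 expression switched on by copper sulfate through the metallothionein promoter; nearly all actives have a fitted effect of over 50% in size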
Details: Drosophila S2 Gal4-VP16 UAS-luciferase, luminescence, 20 h; series mostly up to 53.6 µM
Potency means the concentration at half of the fitted maximal effect.

| Structure (SMILES) | Potency | activity, negative = inhibition |
| --- | --- | --- |
| CCCn1nnnc1NCc1ccc(OC)cc1 | inactive |  |
| CCCC(=O)N(CCc1ccccc1)Cc1nc2ccccc2c(=O)[nH]1 | inactive |  |
| COc1ccc(-c2csc(NC3OC(=O)c4ccccc43)n2)cc1 (stereo unspecified) | inactive |  |
| Cc1ccc(SCCSc2ncccn2)cc1 | inactive |  |
| C=C(C)COc1ccc(-c2ncncc2-c2ccc(OC)cc2)c(O)c1 | inactive |  |
| CCN1CC(CN(C)Cc2nc(-c3ccc(Cl)cc3)no2)CC1=O (stereo unspecified) | 10 µM (active) |  |
| Cc1ccc(/C=N/NC(=O)c2cc3ccccc3cc2O)o1 | 1.58 µM (active) |  |
| O=C(O)c1ccccc1CSc1nc2ccccc2s1 | inactive |  |
| COc1cc(/C=N/Nc2ccc(C)cc2)cc(Br)c1O | inactive |  |
| O=C(CCl)NNc1nc(-c2ccccc2)c2cc(Cl)ccc2n1 | 17.8 µM (active) |  |
| O=C(c1cn(-c2ccccc2)nc1-c1cc2ccccc2oc1=O)N1CCOCC1 |  | 7.29% [at 10 µM] |
| C#CCOc1ccc(/C=C2/C(=O)ON=C2C)cc1OCC | inactive |  |
| CCc1cccc(NC(=S)N(CCN(C)C)C2CCN(C(C)C)CC2)c1 | inactive |  |
| COc1ccc(CN2CN(C(C)C)CSC2=S)cc1 | inactive |  |
| CC(C)N(Cc1ccccc1)C(=S)Nc1ccc(OC(F)F)cc1 | inactive |  |
| Cc1cc(C(=O)N/N=C/c2cc([N+](=O)[O-])cc(C)c2O)n[nH]1 | 14.1 µM (active) |  |
| S=c1[nH]nc(-c2cccs2)n1/N=C/c1cccs1 | inactive |  |
| O=C(CN(CC1CCCO1)C(=O)CNS(=O)(=O)c1ccc(Cl)cc1)NCc1ccccc1 (stereo unspecified) | inactive |  |
| CCCCc1nc2cc(C(=O)N3CCCCC3CCO)ccc2o1 (stereo unspecified) | inactive |  |
| COc1ccc(Nc2ncnc3ccc(OC)cc23)cc1 | inactive |  |
| CCOC(=O)N1CCN(C(=O)COc2ccc(Cl)cc2C)CC1 | inactive |  |
| O=C(COc1nsnc1N1CCOCC1)Nc1ccccc1Cl | inactive |  |
| COc1ccc(CCNC(=O)Cc2ccc(C)cc2)cc1OC | inactive |  |

| Structure (SMILES) | Potency | activity, negative = inhibition |
| --- | --- | --- |
| CCOc1ccc2nc(NC(=O)CSc3nc4c(c(=O)n(C)c(=O)n4C)n3CC)sc2c1 | inactive |  |
| O=C(N/N=C/c1ccc(OC(=O)c2ccccc2Cl)cc1)c1ccc(O)cc1 | inactive |  |
| COc1cc(/C=N/NC(=O)c2ccc(N3CCCC3=O)cc2)ccc1O | inactive |  |
| C/C(=N\NC(=S)NC1CCCCC1)c1ccc(C)o1 | 3.55 µM (active) |  |
| Cc1ccc(CNC(=O)CCN2C(=O)[C@@H]3Cc4ccccc4CN3C2=O)cc1 | inactive |  |
| CC(=O)c1ccc(NC(=O)CCNS(=O)(=O)c2cc(Br)cnc2N)cc1 | inactive |  |
| O=C(NCCCN1CCCC1=O)C(=O)NCC1OCCN1S(=O)(=O)c1ccc(Br)cc1 (stereo unspecified) | inactive |  |
| CCOC(=O)C1(CCOC)CCN(Cc2cc3ccccc3s2)CC1 | inactive |  |
| CC[C@]1(c2ccccc2OC)C(=O)N(C(=O)OC)N1C(=O)OC | inactive |  |
| COc1ccc(S(=O)(=O)N(CC(=O)N/N=C/c2ccccc2C(=O)O)c2ccccc2OC)cc1 | inactive |  |
| Cc1ccc(C)c(N2CCN(C(=O)CCCn3c(=O)c4cccn4c4cccnc43)CC2)c1 | inactive |  |
| COc1ccccc1-c1nnc(SCC(=O)Nc2ccccc2)o1 | inactive |  |
| COc1ccc(C(CCN2CCOCC2)c2c(OC)cc(OC)c3c2OC(=O)CC3c2ccc(OC)cc2)cc1 (stereo unspecified) | inactive |  |
| O=C1Nc2cc(C(=O)N3CCN(c4ccc(F)cc4)CC3)ccc2NC1CSCc1cccc(F)c1 (stereo unspecified) | inactive |  |
| CCc1ccc(CNC(=O)C2CCCN(c3nc4ccccc4o3)C2)cc1 (stereo unspecified) | inactive |  |
| CC(Oc1ccc(Cl)cc1Cl)C(=O)/C=C/N(C)C (stereo unspecified) | inactive |  |
| CCOc1ccc2c(c1)c(=O)c(S(=O)(=O)c1ccc(C)cc1)cn2CC | inactive |  |
| CCc1ccc(NC(=O)N2CCN(c3ccccc3)CC2)cc1 | inactive |  |
| O=C(Nc1ccc(N2CCCC2=O)cc1)c1cncc(Br)c1 | inactive |  |
| CC(C)(C)OC(=O)N/N=C/c1cn(-c2ccccc2)nc1-c1cccnc1 | inactive |  |
| O=C(CCC(=O)N/N=C/c1ccc(Br)o1)N/N=C/c1ccc(Br)o1 | inactive |  |
| CCCN(CC1COc2ccccc2O1)C(=S)Nc1ccc(C)cc1 (stereo unspecified) | 12.6 µM (active) |  |
| Cc1nc(NC(=O)c2ccc3c(c2)OCCO3)ccc1Br | inactive |  |

| Structure (SMILES) | Potency | activity, negative = inhibition |
| --- | --- | --- |
| CCn1nc(NC(=O)c2ccco2)c2cc3ccc(C)cc3nc21 | inactive |  |
| O=C(C1CCCN(S(=O)(=O)c2ccccc2)C1)N1CCN(c2ccc(F)cc2)CC1 (stereo unspecified) | inactive |  |
| COc1ccc(C(=O)CSc2nc(C)cc(C)n2)cc1[N+](=O)[O-] | inactive |  |
| Cc1ccc2cccc(OCCCOc3ccccc3CO)c2n1 | inactive |  |
| CC(=O)c1ccc(N2CCN(C(=O)CCc3ccccc3)CC2)cc1 | inactive |  |
| CCn1c(=O)c2ccccc2n(CC(=O)N2CCCc3ccccc32)c1=O | inactive |  |
| Cn1c(=O)c(=O)n(C)c2cc(S(=O)(=O)CCC(=O)N3CCCCC3)ccc21 | inactive |  |
| CCC1(C)Cc2c(sc3nnn(CC(=O)Nc4ccc(Cl)cc4)c(=O)c23)CO1 (stereo unspecified) | inactive |  |
| O=C(NCCc1nnc2ccc(SCC(=O)N3CCOCC3)nn12)c1ccccc1 | inactive |  |
| C=CCSc1nnc(N2C(=O)C(O)=C(C(=O)c3ccco3)C2c2ccc(F)cc2)s1 (stereo unspecified) | inactive |  |
| Cc1c(C(=O)N2CCCc3ccccc32)oc2ccccc12 | inactive |  |
| CC(C)(C)n1nnnc1C(c1ccc(F)cc1)N1CCN(Cc2ccc3c(c2)OCO3)CC1 (stereo unspecified) | inactive |  |
| CC1(C)Cc2c(cnn2-c2cccc(F)c2)C(NC(=O)c2cc[n+]([O-])cc2)C1 (stereo unspecified) | inactive |  |
| Cc1ccc(/C=N/NC(=O)Cn2nc(C)c(Br)c2C)o1 | inactive |  |
| O=C(O)/C=C/c1ccc2c(c1)OCCO2 | inactive |  |
| COc1ccccc1NC(=O)CN(c1ccccc1OC)S(=O)(=O)c1ccccc1 | inactive |  |
| Cc1cc(C)n(-c2nc(SCC(=O)N3CCCC3)c3c4c(sc3n2)CCCC4)n1 | 10 µM (active) |  |
| Cc1c2c(nc3ccccc13)-c1cccc(=O)n1C2 | 8.91 µM (active) |  |
| Cc1ccc(C(=O)CSc2nnc(Cn3nnc4ccccc43)n2C)cc1 | inactive |  |
| CCC(C)(C)NC(=O)CN(C(=O)CCC(=O)Nc1nccs1)c1ccc2c(c1)OCO2 | inactive |  |
| COc1ccc(/C=C2\SC(=S)N(CCC(=O)Nc3cccc(C(=O)O)c3)C2=O)cc1OC | inactive |  |
| CCSc1nsc(NC(=O)Nc2ccccc2OC)n1 | inactive |  |
| COc1ccc(N2C(=O)C(Cc3ccccc3)NC2=S)cc1 (stereo unspecified) | inactive |  |

| Structure (SMILES) | Potency | activity, negative = inhibition |
| --- | --- | --- |
| CCN(CC(=O)Nc1ccc(Cl)c(S(=O)(=O)N(C)C)c1)Cc1nc2ccccc2c(=O)[nH]1 | inactive |  |
| COc1cccc(N2C(=O)CN(Cc3ccccc3)C2=S)c1 | inactive |  |
| COC(=O)c1ccc(CSc2ccccc2C)o1 | inactive |  |
| COc1ccc(C2=Nn3c(nnc3-c3ccccc3O)SC2)cc1 | inactive |  |
| CS(=O)(=O)N1CCc2nc(-c3ccccc3)sc2C1 | inactive |  |
| COc1cccc(NC(=O)C(=O)c2cn(CC(=O)N3CCOCC3)c3ccccc23)c1 | inactive |  |
| CN(C)S(=O)(=O)c1cccc(NC(=O)Cc2ccsc2)c1 | inactive |  |
| Cc1ccn2c(c1)nc(=O)c1cc(S(=O)(=O)N3CCC(C)CC3)ccc12 | inactive |  |
| Cc1ccc(C(=O)NCCN2CCOCC2)cc1C | inactive |  |
| Cc1ccc(S(=O)(=O)NC(=O)c2cccc(C)c2)cc1 | inactive |  |
| Cc1ccc(C)c(N2CCN(C(=O)CCCCCn3c(=S)[nH]c4ccc(N5CCOCC5)cc4c3=O)CC2)c1 | 5.62 µM (active) |  |
| COc1ccc([N+](=O)[O-])cc1NCC(=O)c1ccc(C)cc1 | inactive |  |
| Cc1nc2c(c(=O)n1Cc1ccco1)c1nc3ccccc3nc1n2Cc1ccccc1 | inactive |  |
| Cc1cc(C)cc(NC(=S)NCc2ccc(F)cc2)c1 | 3.98 µM (active) |  |
| CCCn1c(NC(=O)C23CC4CC(CC(O)(C4)C2)C3)nc2ccccc21 | 5.62 µM (active) |  |
| Cc1cccc(S(=O)(=O)CC(=O)Nc2nc(-c3ccccc3)cs2)c1 | inactive |  |
| O=C(Nc1ccc2c(c1)OCCO2)c1ccc(Cl)c(S(=O)(=O)N2CCCCC2)c1 | inactive |  |
| CCN1CCN(C2CCCCC2NS(=O)(=O)c2ccc(Cl)cc2)CC1 (stereo unspecified) | inactive |  |
| Clc1ccc(C2CC(c3cccs3)n3ncnc3N2)cc1Cl (stereo unspecified) | 17.8 µM (active) |  |
| CCCCC1S/C(=N/N=C/c2cccs2)NC1=O (stereo unspecified) | 0.316 µM (active) |  |
| Cc1cccc(N2CCN(C(=O)c3cccc(N4C(=O)C5C6C=CC(C6)C5C4=O)c3)CC2)c1C (stereo unspecified) | inactive |  |
| Cc1ccccc1N1CC(C(=O)Nc2nnc(SCCC3OCCO3)s2)CC1=O (stereo unspecified) | inactive |  |
| CCOc1ccc(-c2noc(CCC(=O)NC3CCCC3)n2)cc1OC | inactive |  |

| Structure (SMILES) | Potency | activity, negative = inhibition |
| --- | --- | --- |
| O=C(NCCc1ccccc1)c1ccc2c(c1)N(Cc1ccccc1)CCS2 | inactive |  |
| CCN(CC)CCOc1ccc2c(c1)C(=NNC(=O)c1ccccn1)c1cc(OCCN(CC)CC)ccc1-2 | 10 µM (active) |  |
| O=C(CCCn1c(SCC(=O)c2ccccc2)nc2ccccc2c1=O)NCC1CCCO1 (stereo unspecified) | inactive |  |
| CCc1ccc(N2CC(C(=O)N3CCCCCC3)CC2=O)cc1 (stereo unspecified) | inactive |  |
| CCOc1ccc(/C=N\NC(=O)c2c(C)nc3cc(C)ccn23)cc1 | inactive |  |
| Clc1ccccc1-c1cc(NCCN2CCOCC2)ncn1 | inactive |  |
| CC(=O)c1c(C)oc2ccc(NS(=O)(=O)c3ccc(C(=O)O)cc3)cc12 | inactive |  |
| COc1ccc(N2C(=O)CNC2=S)cc1 | inactive |  |
| O=C(NCCN1CCOCC1)c1ccc(/C=C2\Sc3ccccc3N(Cc3ccc(F)cc3)C2=O)cc1 | inactive |  |
| O=C(N/N=C/c1ccccc1O)/C(=C/c1ccccc1)CCO | 1.12 µM (active) |  |
| CCc1ccc(-n2c(=S)sc3c(=O)n(-c4ccccc4OC)c(=S)[nH]c32)cc1 | inactive |  |
| CCn1c(NC(=O)c2nn(C)cc2Br)nc2ccccc21 | 5.01 µM (active) |  |
| CCC(C)C(=O)Nc1ccccc1N1CCN(c2ccc(F)cc2)CC1 (stereo unspecified) | inactive |  |
| Cc1nc2ccc(C(=O)N(C)CC3CCCN(CCc4ccc(Cl)cc4)C3)cc2[nH]1 (stereo unspecified) | inactive |  |
| CC(C)=C(NC(=O)c1ccccc1)C(=O)N/N=C(\C)c1ccccc1O | 2.51 µM (active) |  |
| COC(=O)c1cc(NC2c3ccccc3C(=O)N2c2ccc(Cl)cn2)cc(C(=O)OC)c1 (stereo unspecified) | 11.2 µM (active) |  |
| O=c1[nH]c(=S)[nH]c2[nH]c(=S)[nH]c12 | inactive |  |
| Cc1ccc(Oc2nc(-c3ccccn3)nc3ccccc23)cc1 | 3.16 µM (active) |  |
| COc1cc2ccccc2cc1C(=O)Nc1ccc(NC(=O)c2cccs2)cc1 | inactive |  |
